Reference: PubChem BioAssay (NCATS)
Inconclusive results are not listed. Entries that show only a call come without a potency. Active and inactive are the calls of the source. Calls come from the whole dose curve; as a rule, active = well fitted cell-killing curve with a large enough effect; inconclusive = small, poorly fitted or top-dose-only effect, or effect the other way; inactive = no such curve, though single readings can be large or run the other way.
Potency is the fitted concentration of half-maximal effect.

Test: Quantitative High-Throughput drug screen in 47 multiple myeloma cell lines against the NCATS MIPE library collection: Karpas417_ECACC cell viability assay (AID 1918961)
Details: Karpas417 myeloma viability, CellTiter-Glo ATP luminescence, 48 h; viability (% of DMSO): at 45.8 µM (top of the series)
Outline: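 CellTiter-Glo ATP luminescence gave viability after 48 h compound treatment at 37C of 500 multiple myeloma cells per well. Normalisation used DMSO-only wells as 100% and media-only wells as 0% viability; primary qHTS of approved and investigational drugs.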
For `CC1(C)[C@H]2CC[C@]3(C)[C@@H](C(=O)C=C4[C@@H]5C[C@@](C)(C(=O)O)CC[C@]5(C)CC[C@]43C)[C@@]2(C)CC[C@@H]1O`, the Potency was “inactive”.
In the case of `CN(C)CC[C@H](CSc1ccccc1)Nc1ccc(S(=O)(=O)NC(=O)c2ccc(N3CCN(Cc4ccccc4-c4ccc(Cl)cc4)CC3)cc2)cc1[N+](=O)[O-]`, the Potency is reported as 0.0935 µM (active).
In the case of `COc1cc(C=CC(=O)O)ccc1O`, the Potency is reported as 0.0042 µM (active).
With `O=C(CC12CC3CC(CC(C3)C1)C2)Nc1cccc2nc(NCCNCCO)ccc12` the Potency was 1.48 µM (active).
In the case of `Cc1cn([C@@H]2C[C@@H](O)[C@H](CO)O2)c(=O)[nH]c1=O`, the Potency is reported as “inactive”.
With `CS(=O)(=O)c1ccc(C2=C(c3ccccc3)C(=O)OC2)cc1` the Potency was “inactive”.
With `CN(C)CCOc1ccc(C(=C(CCCl)c2ccccc2)c2ccccc2)cc1` the Potency was “inactive”.
For `CN[C@@H]1[C@@H](O)[C@@H](O[C@@H]2[C@@H](O)[C@H](O[C@H]3O[C@H](CN)[C@@H](O)[C@H](O)[C@@H]3O)[C@@H](N)C[C@@H]2NC(=O)[C@@H](O)CN)OC[C@]1(C)O`, the Potency was “inactive”.
With `CN1CC(=O)N2C(Cc3c([nH]c4ccccc34)[C@H]2c2ccc3c(c2)OCO3)C1=O` (some centres undefined) the Potency was “inactive”.
